Measured values as given in PubChem BioAssay (NCATS).
Records with an inconclusive call do not appear. Where a call stands in place of a potency, no number is given. The source made the active and inactive calls. Calls follow the shape of the dose curve; as a rule, active = well fitted curve in the direction sought with a large enough effect; inconclusive = small, poorly fitted or top-dose-only effect, or another doubt; inactive = no such curve, though single readings can be large; an effect the other way counts as inactive or inconclusive.

How the values were obtained:
[1] = molecular target: Aldehyde dehydrogenase, mitochondrial (Homo sapiens) (UniProt P05091); experiment: qHTS for Inhibitors of the Aldehyde Dehydrogenase Family (ALDH2) Primary screen (AID 2061308); conditions: ALDH2 enzyme inhibition qHTS, 1536-well; series mostly up to 56 µM; also: nearly all actives have a fitted effect of over 55% in size
[2] = molecular target: Retinaldehyde dehydrogenase 3 (Homo sapiens) (UniProt P47895); experiment: qHTS for Inhibitors of the Aldehyde Dehydrogenase Family (ALDH1A3) Primary screen (AID 2061315); conditions: ALDH inhibition qHTS; series mostly up to 56 µM
[3] = molecular target: Aldehyde dehydrogenase 1A1 (Homo sapiens) (UniProt P00352); experiment: qHTS for Inhibitors of the Aldehyde Dehydrogenase Family (ALDH1A1) Confirmatory screens (AID 2061316); conditions: ALDH inhibition qHTS; series mostly up to 47.3 µM; also: potency is read from the fitted curve at half-maximal effect; nearly all actives have a fitted effect of over 65% in size

SMILES | Potency [1] | Potency [2] | Potency [3]
COc1cc(O)c(C(CC(=O)N2CCCC(C(F)(F)F)C2)c2ccc3c(c2)OCO3)c(OC)c1 (configuration not stated) | inactive | inactive | –
O=C(COC(=O)CNC(=O)c1ccccc1Cl)Nc1ccccc1Cl | inactive | inactive | –
O=C(OCC#CCSc1nnc(-c2ccc3ccccc3c2)o1)c1ccccc1 | inactive | inactive | –
CCOc1cc(CCNC(=O)c2cc3sccc3n2Cc2ccccc2)cc(F)c1OCC | inactive | inactive | –
CC(=O)c1ccc(N2CCN(S(=O)(=O)c3ccc4c(c3)C(=O)OC4)CC2)cc1 | inactive | inactive | –
O=S(=O)(c1ccc2c(c1)OCCO2)N1CCN(S(=O)(=O)c2ccccc2OC(F)(F)F)CC1 | inactive | inactive | –
Nc1ccccc1OCCn1c(CCNC(=O)C2CCCCC2)nc2ccccc21 | inactive | inactive | –
c1nc(NCc2ccc3c(c2)OCO3)c2cc(-c3ccoc3)ccc2n1 | inactive | inactive | –
COc1cc(F)c(F)c(Nc2ccc(I)cc2F)c1NS(=O)(=O)C1(CC(O)CO)CC1 (configuration not stated) | inactive | inactive | –
COc1cccc(N2C(=O)c3ccccc3C2=O)c1 | inactive | inactive | –
COCOC1CCC(C(=O)Nc2ccc([S+](=O)([O-])Nc3nccs3)cc2)CC1 (configuration not stated) | inactive | inactive | –
O=C1CCCC2=C1C(c1[nH]ncc1Cl)NC(=NCc1cccnc1)N2 (configuration not stated) | inactive | inactive | –
CC(C)(C)Cc1nnc(NC(=O)CSc2ccccc2)s1 | inactive | inactive | –
O=c1[nH]c(CCl)nc2sc3c(c12)CCC3 | inactive | inactive | –
Cc1cc(NS(=O)(=O)C2CCN(C(=O)Cc3ccc(Cl)c(Cl)c3)CC2)no1 | inactive | inactive | –
O=C(CN1C(=O)N/C(=C\c2cccn2-c2cccc(C(=O)O)c2)C1=O)Nc1cccc(Cl)c1 | inactive | inactive | –
C=C1[C@H]2CC[C@H](C(=O)O)[C@@]23CC[C@H](C3)C1(C)C | inactive | inactive | –
COc1cccc(C2c3c(ncn(-c4ccccc4C(C)(C)C)c3=N)Oc3ccc4ccccc4c32)c1 (configuration not stated) | inactive | inactive | –

SMILES | Potency [1] | Potency [2] | Potency [3]
Cc1cn([C@H]2C[C@H](N[S+](=O)([O-])Cc3cccc(Cl)c3)[C@@H](CO)O2)c(=O)[nH]c1=O | inactive | inactive | –
CCOc1ccccc1-c1nnc2n1N=C(c1ccc(OC)c(OC)c1)CS2 | inactive | inactive | –
C[C@@H]1COCCN1c1cc(C2(S(C)(=O)=O)CC2)nc(-c2cccc3[nH]ccc23)n1 | inactive | inactive | –
Cc1cccc(CNc2nc(-c3ccccc3C(F)(F)F)nc3ccccc23)c1 | inactive | inactive | –
Nc1cccc([S+](=O)([O-])N2CCCN([S+](=O)([O-])c3cccc(N)c3)CC2)c1 | inactive | inactive | –
CC(=O)CC(=O)Nc1ccc(Cl)c(C(F)(F)F)c1 | inactive | inactive | –
O=C1CCCC2=C1C(c1[nH]ncc1Cl)NC(=NCCc1ccccc1)N2 (configuration not stated) | inactive | inactive | –
CCOC(=O)c1ccoc1-c1ccc2ncnc(NCc3csc(C)n3)c2c1 | inactive | inactive | –
C=C(CCC1=C(C)[C@H]2[C@H](CC3[C@@H]4CC=C5C[C@@H](O)C[C@@H](O)[C@]5(C)C4[C@H](O)C[C@@]32C)O1)CO[C@@H]1O[C@H](CO)[C@@H](O)[C@H](O)[C@H]1O (some centres not stated) | inactive | inactive | –
Cc1ccc(NS(=O)(=O)c2ccc(F)cc2)cc1C | inactive | inactive | –
Oc1ccc(CNc2cccc(C(F)(F)F)c2)c2cccnc12 | inactive | inactive | –
O=C(Nc1nnc(-c2ccncc2)s1)Nc1ccc(Cl)cc1F | inactive | inactive | –
O=C1c2ccccc2C(=O)N1c1cnc2ccccc2c1 | inactive | inactive | –
Cc1ccc(NS(=O)(=O)c2ccc(C(=O)Nc3nc(-c4ccccc4)cs3)cc2)cc1 | inactive | inactive | –
COc1cc(O)c(C(CC(=O)N2CCOCC2)c2ccc3c(c2)OCO3)c(OC)c1 (configuration not stated) | inactive | inactive | –
Cc1ccc(CNc2ccccc2C(=O)Nc2nc(-c3ccccc3)cs2)cc1 | inactive | inactive | 22.5 µM (active)
CN(C)c1cccc(N2CCN(c3nn4c(=O)c5ccccc5nc4s3)CC2)c1 | inactive | inactive | 10.1 µM (active)
